# Results: PubChem BioAssay (NCATS)
# A number with no mark means an inactive call. Results filed as inconclusive are left out. Calls of active or inactive are those of the source. Unless noted, calls follow the shape of the dose curve; as a rule, active = well fitted curve in either direction with a large enough effect (not every such curve was filed as active); inconclusive = small, poorly fitted or top-dose-only effect, or another doubt; inactive = flat fitted curve, though single readings scatter.
# What was measured:
# [1] = target: Lysosomal acid glucosylceramidase (Homo sapiens) (UniProt P04062); assay: Glucocerebrosidase-p2 (AID 348; in the data active = potency below about 10 µM; also: potency is read from the fitted curve at half-maximal effect); conditions: purified GBA, blue fluorogenic substrate, 40 min
# How it was run: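 Normal human glucocerebrosidase (0.2 nM) with blue fluorogenic substrate (80 uM final) in citrate/phosphate pH 5.9 with 10mM sodium taurocholate, 0.01% tween-20; 40 min RT, NaOH/glycine stop; fluorescence Ex 365/Em 440; AC50 from a titration from 0.6 nM upwards.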
# [2] = AP1 Signaling Pathway (AID 357); conditions: ME-180 AP-1-bla reporter, EGF-induced, beta-lactamase ratio, 5 h; at 7.69 µM (top of the series) unless noted; also: % is scaled to controls: 0 for no effect and ±100 for the full control effect
# How it was run: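 Titration-series screen for positive or negative modulators of EC50 EGF-induced signaling in ME-180 cells carrying an AP-1-driven beta-lactamase reporter. After 5 hours at 37 degrees Celsius, CCF4 460nm/530nm emission ratio gave %Activity; AC50 values derived.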
# [3] = target: Cytochrome P450 1A2 (Homo sapiens) (UniProt P05177); assay: p450-cyp1a2 (AID 410; calls by dose curve; also: potency is read from the fitted curve at half-maximal effect;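 as to activity change, negative = inhibition: -100% = full effect of reference inhibitor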); conditions: recombinant CYP1A2, luciferin-ME demethylation, luminescence; series mostly up to 11.4 µM
# How it was run: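 O-Demethylation of luciferin 6' methyl ether by human CYP1A2 is monitored as luciferase luminescence. Substrate sits at Km (100uM); enzyme is 20nM. Values are scaled to 57 uM furafylline as maximal inhibition.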
# [4] = NFAT Signaling Pathway (AID 444); conditions: Jurkat NFAT-bla M1, carbachol, beta-lactamase ratio, 5 h; at 7.69 µM (top of the series) unless noted;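 also: carbachol stimulus at about its EC50 of 1 µM final; % is scaled to controls: 0 for no effect and ±100 for the full control effect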
# How it was run: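 Read-out: CCF4 FRET ratio (460 nm/530 nm) after 1 h RT dye loading, used for %activity and AC50 from titration series. Cells: Jurkat NFAT-β-lactamase/M1 line, treated with compound plus 1 uM carbachol for 5 h, 37 °C.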
# [5] = Stat Signaling Pathway (AID 446); conditions: ME-180 (cervical carcinoma) SIE beta-lactamase reporter, IL-6 stimulated, 5 h; at 7.69 µM (top of the series) unless noted;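 also: ME-180 cervical cancer cells given 40 pM IL-6 alongside compound; SIE-controlled beta-lactamase reporter measured as 460/530 nm FRET emission ratio; % is scaled to controls: 0 for no effect and ±100 for the full control effect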
# How it was run: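 Emission at 460 and 530 nm (excitation 405 nm) reports SIE-controlled beta-lactamase in ME-180 cells. Cells received compound with 40 pM IL-6 for 5 hrs at 37 C; data scaled between 300 pM IL-6 and 125 nM JAK-inhibitor controls.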
# [6] = target: Glucocorticoid receptor (Homo sapiens) (UniProt P04150); assay: GR-GFP Redistribution (AID 450;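 active = compounds whose dose series gives a full or clear partial fitted curve of increased nuclear translocation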; also: potency is read from the fitted curve at half-maximal effect); conditions: U2OS GR-GFP nuclear translocation, laser cytometry, 2 h
# [7] = target: Glucocorticoid receptor (Homo sapiens) (UniProt P04150); assay: GR-EFC Redistribution (AID 451; calls by dose curve; also: potency is read from the fitted curve at half-maximal effect); conditions: CHO-K1 GR-EFC translocation, beta-gal luminescence, 2 h
# How it was run: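 Translocation of GR-ED fusion to nuclear EA restores b-gal, read by luminescence after 1 h room-temperature detection. Engineered CHO-K1 biosensor cells, 1,000/well, exposed 2 h at 37 C to titrations up to 46 uM final.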
# [8] = target: Mitogen-activated protein kinase 10 (Mus musculus) (UniProt Q61831); assay: JNK3 AlphaScreen Assay (AID 530); conditions: JNK3 lysate, c-Jun phosphorylation; series mostly up to 11.4 µM;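 also: kinase came from lysate of stimulated human HepG2 cells; signal reports phosphorylation of biotinylated GST-cJun 1-79 at Ser73 with 10 µM ATP; % is scaled to controls: 0 for no effect and ±100 for the full control effect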
# How it was run: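 qHTS titrations with 15 min compound pre-incubation before adding ATP (10 uM final). Read-out: AlphaScreen of Ser73-phosphorylated biotin-GST-cJun using HepG2 lysate JNK3 activated by IL-1β and TNFα.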
# [9] = target: 3',5'-cyclic-AMP phosphodiesterase 4B (Homo sapiens) (UniProt Q07343); assay: qHTS Assay for Inhibitors of PDE-IV (AID 607; active = well fitted activation curve with a large enough effect in the main read-out, with a control signal flat, not every such curve was filed as active; also: % of control where 0% means no effect); conditions: HEK293 ACTOne CNG channel cells, membrane potential fluorescence; series mostly up to 22.9 µM
# How it was run: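 The readout is membrane depolarisation from a cAMP-sensing CNG channel, detected with a potential dye at ex 535/em 590. Cells were HEK293-derived (endogenous PDE-IV) at 1000 cells/well, titrated up to 22.9 uM final.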
# [10] = target: Cytochrome P450 3A4 (Homo sapiens) (UniProt P08684); assay: qHTS Assay for Activators of Cytochrome P450 3A4 (AID 885; active = well fitted curve in the direction sought with a large enough effect; an effect the other way counts as inactive or inconclusive; also: nearly all actives have a fitted effect of over 65% in size); conditions: recombinant CYP3A4, Luciferin-PPXE luminescence, 60 min; series mostly up to 11.4 µM
# How it was run: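 Activators are scored by enhanced luminescence from CYP3A4 conversion of luciferin-PPXE (25uM, equal to KM) to luciferin, after 60 min at RT with an NADPH-regenerating system.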
# [11] = target: Cytochrome P450 2D6 (Homo sapiens) (UniProt P10635); assay: qHTS Assay for Inhibitors and Substrates of Cytochrome P450 2D6 (AID 891; active = well fitted curve in the direction sought with a large enough effect; an effect the other way counts as inactive or inconclusive; also: nearly all actives have a fitted effect of over 60% in size; also: potency is read from the fitted curve at half-maximal effect); conditions: recombinant CYP2D6, luciferin-ME EGE luminescence; series mostly up to 11.4 µM
# How it was run: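 Luminescent read-out of luciferin formed by 5 nM human CYP2D6 demethylating 30 uM Luciferin-ME EGE (Km level) over 60 min at room temperature after NADPH regeneration addition. Data normalized to full inhibition by 1.43 uM quinidine.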
# [12] = target: Cytochrome P450 2C19 (Homo sapiens) (UniProt P33261); assay: qHTS Assay for Inhibitors and Substrates of Cytochrome P450 2C19 (AID 899; active = well fitted curve in the direction sought with a large enough effect; an effect the other way counts as inactive or inconclusive; also: nearly all actives have a fitted effect of over 60% in size; also: potency is read from the fitted curve at half-maximal effect); conditions: recombinant CYP2C19, luciferin-H EGE luminescence; series mostly up to 11.4 µM
# How it was run: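 Reactions contain 5nM enzyme, 10uM Luciferin-H EGE (KM) and 50mM KPO4; compound preincubates 10 min at 37C, NADPH regeneration starts turnover for 60 min. Luminescence after detection reagent gives activity.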
# Cytochrome P450 2D6 (Homo sapiens), sequence (P10635 whole entry, looked up): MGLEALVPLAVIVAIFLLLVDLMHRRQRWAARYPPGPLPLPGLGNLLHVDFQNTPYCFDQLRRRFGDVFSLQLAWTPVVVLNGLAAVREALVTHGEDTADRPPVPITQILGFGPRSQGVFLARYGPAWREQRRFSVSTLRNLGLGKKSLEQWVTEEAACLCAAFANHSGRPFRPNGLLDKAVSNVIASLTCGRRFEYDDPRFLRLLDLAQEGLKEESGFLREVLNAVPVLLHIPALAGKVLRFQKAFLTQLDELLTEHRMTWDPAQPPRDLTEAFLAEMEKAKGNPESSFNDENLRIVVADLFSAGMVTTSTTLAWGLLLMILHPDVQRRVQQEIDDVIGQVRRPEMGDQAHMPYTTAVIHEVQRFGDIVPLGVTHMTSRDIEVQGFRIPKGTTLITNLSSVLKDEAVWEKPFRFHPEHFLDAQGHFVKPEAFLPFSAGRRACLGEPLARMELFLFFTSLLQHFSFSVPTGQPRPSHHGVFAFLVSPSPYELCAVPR
# Cytochrome P450 3A4 (Homo sapiens), sequence (P08684 whole entry, looked up): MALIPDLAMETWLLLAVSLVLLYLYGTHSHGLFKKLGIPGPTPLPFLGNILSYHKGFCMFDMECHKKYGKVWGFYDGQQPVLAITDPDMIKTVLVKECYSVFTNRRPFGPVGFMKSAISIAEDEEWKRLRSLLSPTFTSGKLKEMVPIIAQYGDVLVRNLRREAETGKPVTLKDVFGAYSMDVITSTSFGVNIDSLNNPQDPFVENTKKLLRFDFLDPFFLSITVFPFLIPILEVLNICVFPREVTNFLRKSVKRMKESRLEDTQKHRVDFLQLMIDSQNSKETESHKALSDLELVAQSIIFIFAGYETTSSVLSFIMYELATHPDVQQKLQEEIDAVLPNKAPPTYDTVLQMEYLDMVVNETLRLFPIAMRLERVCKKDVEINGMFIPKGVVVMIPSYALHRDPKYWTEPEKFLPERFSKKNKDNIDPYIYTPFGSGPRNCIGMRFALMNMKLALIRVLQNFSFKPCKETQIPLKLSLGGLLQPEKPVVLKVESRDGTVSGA
# Cytochrome P450 1A2 (Homo sapiens), sequence (P05177 whole entry, looked up): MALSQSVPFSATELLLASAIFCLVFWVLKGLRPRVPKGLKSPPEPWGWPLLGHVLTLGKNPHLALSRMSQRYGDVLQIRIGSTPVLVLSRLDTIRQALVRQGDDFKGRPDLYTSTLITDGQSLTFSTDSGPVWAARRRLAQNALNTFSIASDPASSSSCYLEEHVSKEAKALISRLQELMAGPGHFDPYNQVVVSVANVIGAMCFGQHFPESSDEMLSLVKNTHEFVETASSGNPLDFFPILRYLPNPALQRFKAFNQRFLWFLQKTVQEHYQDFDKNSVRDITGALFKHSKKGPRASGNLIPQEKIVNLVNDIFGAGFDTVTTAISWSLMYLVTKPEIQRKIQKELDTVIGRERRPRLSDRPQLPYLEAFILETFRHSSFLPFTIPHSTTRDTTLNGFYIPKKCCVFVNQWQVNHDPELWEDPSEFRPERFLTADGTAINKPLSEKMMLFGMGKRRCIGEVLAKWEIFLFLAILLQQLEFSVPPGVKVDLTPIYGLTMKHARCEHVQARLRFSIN
# 3',5'-cyclic-AMP phosphodiesterase 4B (Homo sapiens), sequence (Q07343 whole entry, looked up): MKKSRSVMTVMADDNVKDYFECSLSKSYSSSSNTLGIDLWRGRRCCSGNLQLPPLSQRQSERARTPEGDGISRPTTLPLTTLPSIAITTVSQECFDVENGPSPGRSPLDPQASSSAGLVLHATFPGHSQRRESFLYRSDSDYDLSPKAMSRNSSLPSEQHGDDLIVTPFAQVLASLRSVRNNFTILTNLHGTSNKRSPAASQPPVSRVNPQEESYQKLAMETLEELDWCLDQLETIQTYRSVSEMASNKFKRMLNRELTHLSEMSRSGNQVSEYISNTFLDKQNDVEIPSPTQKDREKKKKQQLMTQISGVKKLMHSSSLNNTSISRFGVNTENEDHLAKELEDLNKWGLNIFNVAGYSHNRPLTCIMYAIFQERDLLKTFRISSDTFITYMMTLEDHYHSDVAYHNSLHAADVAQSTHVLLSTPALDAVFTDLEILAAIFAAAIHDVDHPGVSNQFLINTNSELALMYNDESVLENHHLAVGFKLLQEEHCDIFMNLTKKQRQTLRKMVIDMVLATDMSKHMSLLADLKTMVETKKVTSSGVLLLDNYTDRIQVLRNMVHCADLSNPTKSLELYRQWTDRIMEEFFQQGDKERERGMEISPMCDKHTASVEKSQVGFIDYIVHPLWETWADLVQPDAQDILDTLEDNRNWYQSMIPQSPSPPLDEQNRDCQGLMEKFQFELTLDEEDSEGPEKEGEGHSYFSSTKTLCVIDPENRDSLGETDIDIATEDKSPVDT
# Cytochrome P450 2C19 (Homo sapiens), sequence (P33261 whole entry, looked up): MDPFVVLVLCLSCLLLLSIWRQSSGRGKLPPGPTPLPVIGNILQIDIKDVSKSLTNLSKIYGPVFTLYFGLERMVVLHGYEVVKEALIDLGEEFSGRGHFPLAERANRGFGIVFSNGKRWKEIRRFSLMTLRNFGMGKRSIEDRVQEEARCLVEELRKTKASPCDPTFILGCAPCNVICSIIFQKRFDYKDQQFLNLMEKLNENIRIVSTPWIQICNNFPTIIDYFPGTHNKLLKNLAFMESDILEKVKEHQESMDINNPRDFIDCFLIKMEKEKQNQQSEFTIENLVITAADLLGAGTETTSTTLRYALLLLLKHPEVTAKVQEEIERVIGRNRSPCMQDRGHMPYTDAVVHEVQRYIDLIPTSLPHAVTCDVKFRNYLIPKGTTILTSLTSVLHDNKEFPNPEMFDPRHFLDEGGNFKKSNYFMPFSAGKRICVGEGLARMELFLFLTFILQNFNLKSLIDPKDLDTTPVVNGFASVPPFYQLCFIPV
# Lysosomal acid glucosylceramidase (Homo sapiens), sequence (P04062 whole entry, looked up): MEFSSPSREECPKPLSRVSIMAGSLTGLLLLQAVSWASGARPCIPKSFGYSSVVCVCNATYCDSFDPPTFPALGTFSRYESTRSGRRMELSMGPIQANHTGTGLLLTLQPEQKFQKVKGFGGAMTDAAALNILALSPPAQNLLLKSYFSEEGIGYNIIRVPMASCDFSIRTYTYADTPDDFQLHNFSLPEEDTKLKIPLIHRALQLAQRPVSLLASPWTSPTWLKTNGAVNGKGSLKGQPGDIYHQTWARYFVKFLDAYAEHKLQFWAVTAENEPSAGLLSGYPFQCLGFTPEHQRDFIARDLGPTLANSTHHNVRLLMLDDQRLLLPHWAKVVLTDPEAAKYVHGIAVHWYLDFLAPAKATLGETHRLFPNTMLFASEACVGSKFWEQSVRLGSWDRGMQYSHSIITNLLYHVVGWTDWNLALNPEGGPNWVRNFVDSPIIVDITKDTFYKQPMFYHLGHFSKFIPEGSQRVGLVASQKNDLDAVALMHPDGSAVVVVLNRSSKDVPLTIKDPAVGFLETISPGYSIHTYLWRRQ
# Glucocorticoid receptor (Homo sapiens), sequence (P04150 whole entry, looked up, the tested form may be a part): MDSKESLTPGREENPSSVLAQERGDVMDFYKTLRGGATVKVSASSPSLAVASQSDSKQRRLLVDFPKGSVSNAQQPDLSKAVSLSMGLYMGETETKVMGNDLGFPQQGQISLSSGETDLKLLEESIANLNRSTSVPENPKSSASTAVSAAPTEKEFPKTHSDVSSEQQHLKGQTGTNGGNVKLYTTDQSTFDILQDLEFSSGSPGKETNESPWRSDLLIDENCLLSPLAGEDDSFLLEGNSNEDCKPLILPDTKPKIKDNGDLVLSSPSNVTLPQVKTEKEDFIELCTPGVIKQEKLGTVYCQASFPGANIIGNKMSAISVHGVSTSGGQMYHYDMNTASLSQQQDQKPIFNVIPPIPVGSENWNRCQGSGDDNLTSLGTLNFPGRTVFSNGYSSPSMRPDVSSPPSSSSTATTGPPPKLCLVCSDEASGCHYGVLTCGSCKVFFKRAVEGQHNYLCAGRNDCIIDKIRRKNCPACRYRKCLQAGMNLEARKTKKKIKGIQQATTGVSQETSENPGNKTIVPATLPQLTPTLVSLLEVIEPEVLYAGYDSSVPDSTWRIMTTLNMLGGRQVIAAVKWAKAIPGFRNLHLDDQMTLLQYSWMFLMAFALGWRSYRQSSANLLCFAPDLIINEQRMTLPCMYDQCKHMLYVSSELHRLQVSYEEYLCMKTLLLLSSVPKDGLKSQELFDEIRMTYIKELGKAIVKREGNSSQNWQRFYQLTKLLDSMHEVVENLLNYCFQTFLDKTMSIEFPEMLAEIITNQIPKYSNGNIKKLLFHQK
Compound,Potency [1] [µM],"activity change, negative = inhibition [2] [%]",Potency [3],"activity change, negative = inhibition [4]","activity, negative = inhibition [5] [%]",Potency [6] [µM],Potency [7] [µM],Potency [8],Potency [9],Potency [10],"activity change, negative = inhibition [3]",Potency [11],Potency [12]
Cn1c(=O)c2[nH]c(CCCc3ccc([N+](=O)[O-])cc3)nc2n(C)c1=O,> 11.4,1.15,inactive,-1.84%,6,> 46,> 9.22,inactive,inactive,inactive,–,–,–
Nc1n[nH]c2ccccc12,> 11.4,-6.63,–,3.29%,-1.94,> 46,> 9.22,inactive,inactive,inactive,-9.1% [at 2.29 µM],–,–
COc1ccc(OC)c(-c2cc(C(=O)O)c3cc4ccccc4cc3n2)c1,> 11.4,4.44,–,15.6%,4.07,> 46,> 9.22,inactive,inactive,–,-21.4% [at 2.29 µM],3.98 µM (active),–
CC[C@H]1CN(C)[C@H]2Cc3c([nH]c4ccccc34)C(=O)C[C@H]1[C@H]2C(=O)OC,> 11.4,-2.14,inactive,11.7%,8.84,> 46,> 9.22,inactive,inactive,–,–,inactive,–
N/C(CC/C(N)=N/O)=N\O,> 11.4,-3.76,inactive,7.17%,-0.993,> 46,> 9.22,inactive,inactive,–,–,inactive,–
c1ccc2c(CN3CCN(Cc4c[nH]c5ccccc45)CC3)c[nH]c2c1,> 11.4,-5.4,–,5.24%,5.49,> 46,> 9.22,inactive,inactive,–,-18.1% [at 2.29 µM],2.51 µM (active),–
N/C(CC(=O)Nc1cc(C(F)(F)F)ccc1Cl)=N\O,> 11.4,-3.52,1.58 µM (active),11.5%,-1.63,> 46,> 9.22,inactive,inactive,inactive,–,–,inactive
O[C@@H](COc1ccc(Cl)cc1Cl)CN1CCCC1,> 11.4,7.86,5.01 µM (active),2.25%,4.26,> 46,> 9.22,inactive,inactive,–,–,0.316 µM (active),–
c1ccc2sc(SCCSc3nc4ccccc4s3)nc2c1,> 11.4,8.08,0.794 µM (active),-22.4%,2.32,> 46,> 9.22,inactive,inactive,–,–,inactive,–
O=S1(=O)[C@H]([C@H]2CC3c4ccccc4C2c2ccccc23)[C@@H](N2CCCCC2)[C@@H]1c1ccccc1,> 11.4,28.4,–,-27.2%,10.9,> 46,> 9.22,inactive,inactive,–,1.6% [at 2.29 µM],3.16 µM (active),2.51 µM (active)
NNC(=O)c1ccc[n+](CCc2ccccc2)c1,> 11.4,11.3,inactive,-4.8%,-0.167,> 46,> 9.22,inactive,inactive,–,–,2 µM (active),–
c1ccc(C(CCN2CC3CCC(CC3)C2)c2ccccc2)cc1,> 11.4,2.88,inactive,-81.8% (active),0.0517,> 46,> 9.22,inactive,inactive,–,–,0.794 µM (active),–
CC[C@H](C(=O)c1cccs1)C(O)(C(F)(F)F)C(F)(F)F,> 11.4,-7.57,–,20.8%,-6.19,> 46,> 9.22,inactive,inactive,–,-17.5% [at 2.29 µM],3.16 µM (active),–
C[C@H](C(=O)c1ccccc1)[C@@H](c1ccccc1)N1CCOCC1,> 11.4,-4.08,inactive,5.21%,8.2,> 46,> 9.22,inactive,inactive,inactive,–,–,1.58 µM (active)
Clc1cc2c(c(CSC3=NCN(CC4CC4)CN3)c1)OCOC2,> 11.4,5.83,3.16 µM (active),-19.2%,0.512,> 46,> 9.22,inactive,inactive,–,–,0.199 µM (active),–
